Measurements from PubChem BioAssay (NCATS).
Several values for one entry are separate records, joined by “and”; a condition that tells them apart may be missing. Equal entries are not always repeated. Results filed as inconclusive are left out. Activity calls are given as the source filed them. Unless noted, calls come from the whole dose curve.

Assay: qHTS assay for small molecule agonists of the antioxidant response element (ARE) signaling pathway (AID 651741; active = well fitted activation curve with a large enough effect in the signal ratio; the % refers to the signal ratio; note: potency is the fitted concentration of half-maximal effect; for activation: % of control where 0% means no effect)
Conditions: HepG2 ARE-bla reporter, beta-lactamase FRET ratio, 16 h; series mostly up to 96 µM; activation: at the top concentration
Procedure, shortened: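 CellSensor ARE-bla HepG2 cells (2,000/well) carrying ARE-driven beta-lactamase, exposed 16 h at 37 C. LiveBLAzer B/G FRET substrate added for 2 h at room temperature; fluorescence intensity read.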

**Q.** Which Potency does the source give for `Cc1noc(NS(=O)(=O)c2ccc(N)cc2)c1C` here?
**A.** inactive

**Q.** Which “activation” value does the source give for `Cc1nnc(NS(=O)(=O)c2ccc(N)cc2)s1` here?
**A.** 4.16% (inactive)

**Q.** For `Cc1ccnc2c1NC(=O)c1cccnc1N2C1CC1`, which “activation” value is on record?
**A.** -0.886% (inactive)

**Q.** Which Potency does the source give for `NC(N)=NC(N)=NCCc1ccccc1` here?
**A.** 37.6 µM (active)

**Q.** For `Cc1ncc([N+](=O)[O-])n1CCO`, which “activation” value is on record?
**A.** -0.558% (inactive)

**Q.** Which “activation” value does the source give for `NNC(=O)c1ccncc1` here?
**A.** 2.11% (inactive)

**Q.** With `CCc1cc(C(N)=S)ccn1` as the compound, how does the “activation” value read?
**A.** -1.2% (inactive)

**Q.** Which “activation” value does the source give for `Cc1cc(NS(=O)(=O)c2ccc(N)cc2)no1` here?
**A.** 0.813% (inactive)

**Q.** Which “activation” value does the source give for `O=C(O)c1cc(=O)[nH]c(=O)[nH]1` here?
**A.** 1.46% (inactive)

**Q.** For `COc1ccc2cc3[n+](cc2c1OC)CCc1cc2c(cc1-3)OCO2`, which Potency is on record?
**A.** 33.5 µM (active)

**Q.** With `O=C(N[C@H](CO)[C@H](O)c1ccc([N+](=O)[O-])cc1)C(Cl)Cl` as the compound, how does the “activation” value read?
**A.** 0.648% (inactive)

Assay: qHTS assay for small molecule activators of the p53 signaling pathway (AID 651743; active = well fitted activation curve with a large enough effect in the signal ratio, not every such curve was filed as active; the % refers to the signal ratio; note: % of control where 0% means no effect)
Conditions: HCT-116 p53RE-bla, beta-lactamase FRET ratio, 16 h; active compounds read high
Procedure, shortened: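 p53RE-bla HCT-116 cells carrying a beta-lactamase reporter under p53 response elements were exposed to compounds for 16 hours at 37 C. Reporter activity read as fluorescence after 2 hours at room temperature with LiveBLAzer B/G FRET substrate.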

**Q.** For `CC[C@H](C)C(=O)O[C@H]1C[C@@H](C)C=C2C=C[C@H](C)[C@H](CC[C@@H]3C[C@@H](O)CC(=O)O3)[C@H]21`, which activation is on record?
**A.** -3.22% (inactive)

**Q.** With `Cc1noc(NS(=O)(=O)c2ccc(N)cc2)c1C` as the compound, how does the activation read?
**A.** -3.81% (inactive) and -3.88% (inactive)

**Q.** With `S=P(N1CC1)(N1CC1)N1CC1` as the compound, how does the activation read?
**A.** 23.1% (inactive)

**Q.** With `Cc1nnc(NS(=O)(=O)c2ccc(N)cc2)s1` as the compound, how does the activation read?
**A.** -1.27% (inactive)

**Q.** For `OC(Cn1cncn1)(Cn1cncn1)c1ccc(F)cc1F`, which activation is on record?
**A.** -0.436% (inactive)

**Q.** With `Cc1ccnc2c1NC(=O)c1cccnc1N2C1CC1` as the compound, how does the activation read?
**A.** -7.19% (inactive)

**Q.** Which activation does the source give for `NC(N)=NC(N)=NCCc1ccccc1` here?
**A.** 7.9% (inactive) and 8.21% (inactive)

**Q.** With `Cc1ncc([N+](=O)[O-])n1CCO` as the compound, how does the activation read?
**A.** -1.78% (inactive)

**Q.** With `NNC(=O)c1ccncc1` as the compound, how does the activation read?
**A.** 0.245% (inactive)

**Q.** Which activation does the source give for `CC1=NN(c2ccccc2)C(=O)C1` here?
**A.** -1.06% (inactive) and 1.05% (inactive)

**Q.** For `CCc1cc(C(N)=S)ccn1`, which activation is on record?
**A.** -0.635% (inactive) and 1.18% (inactive)

**Q.** With `Cc1cc(NS(=O)(=O)c2ccc(N)cc2)no1` as the compound, how does the activation read?
**A.** -3.47% (inactive)

**Q.** Which activation does the source give for `O=C(O)c1cc(=O)[nH]c(=O)[nH]1` here?
**A.** -1.01% (inactive)

**Q.** For `COc1ccc2cc3[n+](cc2c1OC)CCc1cc2c(cc1-3)OCO2`, which activation is on record?
**A.** 9.7% (inactive)

**Q.** Which activation does the source give for `O=C(N[C@H](CO)[C@H](O)c1ccc([N+](=O)[O-])cc1)C(Cl)Cl` here?
**A.** 0.234% (inactive) and 2.8% (inactive)

Assay: qHTS assay for small molecule activators of the nuclear factor-kappa B (NF-kB) signaling pathway (AID 651749; active = well fitted activation curve with a large enough effect in the signal ratio; the % refers to the signal ratio; note: % of control where 0% means no effect)
Conditions: NF-kB-bla ME-180 cells, beta-lactamase FRET ratio, 16 h; active compounds read high
Procedure, shortened: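 NF-kB-bla ME-180 cells carrying a beta-lactamase reporter under an NF-kB response element, 2,000 cells/well, exposed to compound for 16 hr at 37C; FRET-based beta-lactamase fluorescence read-out of pathway activation.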

**Q.** For `CC[C@H](C)C(=O)O[C@H]1C[C@@H](C)C=C2C=C[C@H](C)[C@H](CC[C@@H]3C[C@@H](O)CC(=O)O3)[C@H]21`, which activation is on record?
**A.** -1.44% (inactive)

**Q.** With `CC(=O)Oc1ccccc1C(=O)Nc1ncc([N+](=O)[O-])s1` as the compound, how does the activation read?
**A.** -1.07% (inactive)

**Q.** With `Cc1noc(NS(=O)(=O)c2ccc(N)cc2)c1C` as the compound, how does the activation read?
**A.** -1.4% (inactive) and -1.01% (inactive)

**Q.** For `S=P(N1CC1)(N1CC1)N1CC1`, which activation is on record?
**A.** 0.913% (inactive)

**Q.** Which activation does the source give for `N=C(N)c1ccc(OCCCCCOc2ccc(C(=N)N)cc2)cc1` here?
**A.** 0.454% (inactive) and 0.519% (inactive)

**Q.** Which activation does the source give for `OC(Cn1cncn1)(Cn1cncn1)c1ccc(F)cc1F` here?
**A.** -1.38% (inactive)

**Q.** Which activation does the source give for `NC(N)=NC(N)=NCCc1ccccc1` here?
**A.** 0.778% (inactive) and 0.59% (inactive)

**Q.** For `C[C@]12C=CC(=O)C=C1CC[C@@H]1[C@@H]2C(=O)C[C@@]2(C)[C@H]1CC[C@]2(O)C(=O)CO`, which activation is on record?
**A.** 1.39% (inactive)

**Q.** For `NNC(=O)c1ccncc1`, which activation is on record?
**A.** -1.16% (inactive)

**Q.** Which activation does the source give for `CC1=NN(c2ccccc2)C(=O)C1` here?
**A.** 1.02% (inactive) and -0.66% (inactive)

**Q.** With `CCc1cc(C(N)=S)ccn1` as the compound, how does the activation read?
**A.** 0.391% (inactive) and -1.64% (inactive)

**Q.** Which activation does the source give for `O=C(N[C@H](CO)[C@H](O)c1ccc([N+](=O)[O-])cc1)C(Cl)Cl` here?
**A.** -1.34% (inactive) and 1.06% (inactive)

Assay: qHTS assay for small molecule disruptors of the mitochondrial membrane potential - 1 hr assay (AID 651754); note: nearly all actives have a fitted effect of over 35% in size; note: potency is the fitted concentration of half-maximal effect; for ratio change, negative = depolarisation: % is set by controls: 0 for no effect and ±100 for the full control effect
Conditions: series mostly up to 92.2 µM; ratio change, negative = depolarisation: at the top concentration
Procedure, shortened: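 HepG2 cells, attached overnight, were exposed to compound for 1 hr at 37C, then stained 30 min with a potentiometric dye. Ratio of red aggregate (590nm) to green monomer (535nm) fluorescence reports membrane potential; collapse shifts signal toward green.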

**Q.** Which Potency does the source give for `CN(C)c1ccc(C(=C2C=CC(=[N+](C)C)C=C2)c2ccc(N(C)C)cc2)cc1` here?
**A.** 0.668 µM (active)

**Q.** With `C[C@]12C=CC(=O)C=C1CC[C@@H]1[C@@H]2C(=O)C[C@@]2(C)[C@H]1CC[C@]2(O)C(=O)CO` as the compound, how does the “ratio change, negative = depolarisation” value read?
**A.** 1.11% (inactive)

**Q.** For `NNC(=O)c1ccncc1`, which “ratio change, negative = depolarisation” value is on record?
**A.** -1.89% (inactive)

**Q.** With `CCc1cc(C(N)=S)ccn1` as the compound, how does the “ratio change, negative = depolarisation” value read?
**A.** -3.13% (inactive)

**Q.** Which Potency does the source give for `COc1ccc2cc3[n+](cc2c1OC)CCc1cc2c(cc1-3)OCO2` here?
**A.** 21.1 µM (active)

**Q.** Which “ratio change, negative = depolarisation” value does the source give for `O=C(N[C@H](CO)[C@H](O)c1ccc([N+](=O)[O-])cc1)C(Cl)Cl` here?
**A.** 1.21% (inactive)

Assay: qHTS assay for small molecule disruptors of the mitochondrial membrane potential - 5 hr assay (AID 651755); note: nearly all actives have a fitted effect of over 40% in size; note: potency is the fitted concentration of half-maximal effect; for ratio change, negative = disruption: % is set by controls: 0 for no effect and ±100 for the full control effect
Conditions: JC-1-type ratio dye; series mostly up to 92.2 µM; ratio change, negative = disruption: at the top concentration
Text: National Center for Advancing Translational Sciences [NCATS]
NIH Chemical Genomics Center [NCGC]
National Institutes of Environmental Health Sciences [NIEHS]
National Toxicology Program [NTP]
Mitochondrial membrane potential (MMP), one of the parameters for mitochondrial function, is generated by mitochondrial electron transport chain that creates an electrochemical gradient by a series of redox reactions. This gradient drives the synthesis of ATP, a crucial molecule for various cellular processes. Measuring MMP in living cells is commonly used to assess the effect of chemicals on mitochondrial function. […] The dye accumulates in the mitochondria of healthy cells as aggregates, with red fluorescence. The mitochondrial potential collapses and the dye can no longer accumulate in the mitochondria and remains in the cytoplasm in monomers, with green fluorescence.
2,000 HepG2 cells in 5 uL/well were dispensed into black, clear-bottom 1536-well plates using a Multidrop Combi (Thermo Scientific) dispenser. The assay plates were incubated overnight at 37C to allow cells to attach to the wells, followed by the transfer of 23 nL compound or DMSO vehicle by a pin tool (Kalypsys). The plates were incubated for 5 hr at 37C and 5% CO2, followed by the addition of 5 uL of 2X Mito-MPS dye (BD Biosciences) into each well using Flying Reagent Dispenser (Aurora Discovery) and then following 30 min incubation at 37C. Fluorescence intensity (490nm excitation and 535nm emission for monomers; and 540nm excitation and 590nm emissions for aggregates) was measured using an Envision plate reader.

**Q.** Which “ratio change, negative = disruption” value does the source give for `CC[C@H](C)C(=O)O[C@H]1C[C@@H](C)C=C2C=C[C@H](C)[C@H](CC[C@@H]3C[C@@H](O)CC(=O)O3)[C@H]21` here?
**A.** -0.123% (inactive)

**Q.** With `CN(C)c1ccc(C(=C2C=CC(=[N+](C)C)C=C2)c2ccc(N(C)C)cc2)cc1` as the compound, how does the Potency read?
**A.** 1.19 µM (active)

**Q.** For `C[C@]12C=CC(=O)C=C1CC[C@@H]1[C@@H]2C(=O)C[C@@]2(C)[C@H]1CC[C@]2(O)C(=O)CO`, which “ratio change, negative = disruption” value is on record?
**A.** -0.565% (inactive)

**Q.** For `NNC(=O)c1ccncc1`, which “ratio change, negative = disruption” value is on record?
**A.** 0.402% (inactive)

**Q.** With `CCc1cc(C(N)=S)ccn1` as the compound, how does the “ratio change, negative = disruption” value read?
**A.** -4.28% (inactive)

**Q.** With `COc1ccc2cc3[n+](cc2c1OC)CCc1cc2c(cc1-3)OCO2` as the compound, how does the Potency read?
**A.** 9.44 µM (active)

**Q.** With `O=C(N[C@H](CO)[C@H](O)c1ccc([N+](=O)[O-])cc1)C(Cl)Cl` as the compound, how does the “ratio change, negative = disruption” value read?
**A.** -16.2% (inactive)
